In PubChem BioAssay (EPA / NIEHS):
Records with an inconclusive call do not appear. Activity calls are given as the source filed them. The calls were made as follows: active = hit-call score of the fitted dose curve at least 0.9, where 1 is the maximum; inconclusive = response in the unintended direction; inactive = score below 0.9.

What was measured:
[1] = TOX21_p53_BLA_p2_viability: Viability Assessment in the Tox21 HCT-116 p53 Agonism Beta-lactamase Assay, Phase 2 (AID 2283591);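 also: compound exposure lasted 16 h at 37 °C; actives lower the ATP signal meaning cytotoxicity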
Method in brief: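 Cytotoxicity readout: CellTiter-Glo ATP luminescence, 30 min at room temperature, after the beta-lactamase read. Cells were HCT116 exposed 16 h at 37C to compounds pin-transferred at 217-fold dilution from DMSO stocks.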

[2] = molecular target: Cellular tumor antigen p53 (Homo sapiens) (UniProt P04637); assay: TOX21_p53_BLA_p2_ratio: Tox21 HCT-116 p53 Agonism Beta-lactamase Assay, Ratio, Phase 2 (AID 2283592)
Cellular tumor antigen p53 (Homo sapiens), sequence (P04637 whole entry, looked up): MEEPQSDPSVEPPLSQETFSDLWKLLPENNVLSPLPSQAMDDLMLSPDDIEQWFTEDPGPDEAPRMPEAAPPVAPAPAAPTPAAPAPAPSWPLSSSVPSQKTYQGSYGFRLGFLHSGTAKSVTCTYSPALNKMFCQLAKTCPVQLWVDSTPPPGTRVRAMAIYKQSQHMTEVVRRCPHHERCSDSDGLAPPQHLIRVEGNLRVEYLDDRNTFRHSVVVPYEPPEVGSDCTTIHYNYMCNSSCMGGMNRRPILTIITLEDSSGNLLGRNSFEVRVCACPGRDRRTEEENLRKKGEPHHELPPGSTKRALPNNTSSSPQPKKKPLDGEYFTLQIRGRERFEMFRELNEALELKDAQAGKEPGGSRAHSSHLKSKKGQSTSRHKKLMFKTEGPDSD
Method in brief: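 HCT116 cells carrying a p53-responsive beta-lactamase reporter were plated, incubated 5 h at 37C, then dosed with compounds in DMSO (217-fold dilution) for 16 h. CCF4-AM substrate was added for 2 h at room temperature; the 460/530 nm emission ratio gave gain-of-signal activity relative to DMSO.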

[3] = TOX21_p53_BLA_p3_viability: Viability Assessment in the Tox21 HCT-116 p53 Agonism Beta-lactamase Assay, Phase 3 (AID 2283593);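 also: cells exposed to compound for 16 h before reading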
Method in brief: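 Cellular ATP was quantified by CellTiter-Glo luminescence, read after 30 min at room temperature. Beforehand, HCT116 cells (4000/well) received compound 5 h post-seeding, 217-fold diluted from DMSO, then incubated 16 h at 37C.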

[4] = TOX21_p53_BLA_p4_viability: Viability Assessment in the Tox21 HCT-116 p53 Agonism Beta-lactamase Assay, Phase 4 (AID 2283597);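 also: hits lower the luminescence signal meaning cytotoxicity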
Method in brief: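 HCT116 p53-bla cells (4000/well) rested 5 h at 37C, then received compounds in DMSO (217-fold dilution) for 16 h at 37C, 5% CO2. CellTiter-Glo was added after the CCF4-AM read, and luminescence was read after 30 min at room temperature.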

[5] = molecular target: Cellular tumor antigen p53 (Homo sapiens) (UniProt P04637); assay: TOX21_p53_BLA_p5_ratio: Tox21 HCT-116 p53 Agonism Beta-lactamase Assay, Ratio, Phase 5 (AID 2283599)
Method in brief: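 Beta-lactamase reporter ratio (blue 460 nm over green 530 nm, 405 nm excitation) after 2 h CCF4-AM loading, in HCT-116 cells exposed 16 h at 37 C to compounds pinned at 217-fold dilution. Increases relative to DMSO baseline scored.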

[6] = TOX21_p53_BLA_p5_viability: Viability Assessment in the Tox21 HCT-116 p53 Agonism Beta-lactamase Assay, Phase 5 (AID 2283600)
Method in brief: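 Cells were plated at 4000/well, rested 5 h at 37C, then given compounds in DMSO (217-fold dilution) for 16 h at 37C, 5% CO2. Following the CCF4-AM beta-lactamase read, CellTiter-Glo was added and luminescence was read after 30 min at room temperature.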

[7] = molecular target: Cellular tumor antigen p53 (Homo sapiens) (UniProt P04637); assay: TOX21_p53_BLA_p4_ratio: Tox21 HCT-116 p53 Agonism Beta-lactamase Assay, Ratio, Phase 4 (AID 2283601)
Method in brief: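 Signal is the blue/green (460nm/530nm) ratio of cleaved versus uncleaved CCF4-AM substrate, read after 2 h substrate loading. Cells were HCT116 carrying the p53-responsive beta-lactamase reporter, dosed 16 h at 37C, 5% CO2; CellTiter-Glo measured in parallel.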

Row | SMILES | outcome [1] | outcome [2] | outcome [3] | outcome [4] | outcome [5] | outcome [6] | outcome [7] | AC50 [3] | AC50 [4] | AC50 [7]
1 | CCCCC(CC)COC(=O)C(C#N)=C(c1ccccc1)c1ccccc1 (stereo unspecified) | inactive | inactive | inactive | inactive | inactive | inactive | inactive |  |  | 
2 | C=CCNC(N)=S | inactive | inactive | inactive | inactive | inactive | inactive | inactive |  |  | 
3 | CC(C)(C)NC[C@H](O)COc1ccccc1C1CCCC1 | inactive | inactive | inactive | inactive | inactive | inactive | inactive |  |  | 
4 | CN(C)CCN(C)CCN(C)C | inactive | inactive | inactive | inactive | inactive | inactive | inactive |  |  | 
5 | Cc1cc(CC(=O)O)c(C)n1-c1ccc(Cl)cc1 | inactive | inactive | inactive | inactive | inactive | inactive | inactive |  |  | 
6 | c1ccncc1 | inactive | inactive | inactive | inactive | inactive | inactive | inactive |  |  | 
7 | Cc1cc(N)c2ccccc2[n+]1CCCCCCCCCC[n+]1c(C)cc(N)c2ccccc21 | inactive | inactive | inactive | inactive | inactive | inactive | inactive |  |  | 
8 | Clc1ccc2c(c1)CCc1cccnc1C2=C1CCNCC1 | inactive | inactive | inactive | inactive | inactive | inactive | inactive |  |  | 
9 | CC(C)CN(C[C@@H](O)[C@H](Cc1ccccc1)NC(=O)O[C@H]1CO[C@H]2OCC[C@H]21)S(=O)(=O)c1ccc(N)cc1 | inactive | inactive | inactive | inactive | inactive | inactive | inactive |  |  | 
10 | C[C@]12C=CC(=O)N[C@@H]1CC[C@@H]1[C@@H]2CC[C@]2(C)[C@@H](C(=O)Nc3cc(C(F)(F)F)ccc3C(F)(F)F)CC[C@@H]12 | inactive | inactive |  | inactive | inactive | inactive | inactive | 7.37 µM (active) |  | 
11 | CC(C)OC(=O)C(C)N(C(=O)c1ccccc1)c1ccc(F)c(Cl)c1 (stereo unspecified) | inactive | inactive | inactive | inactive | inactive | inactive | inactive |  |  | 
12 | CN1CCN(CCC=C2c3ccccc3Sc3ccc(S(=O)(=O)N(C)C)cc32)CC1 | inactive | inactive | inactive |  | inactive | inactive |  |  | 34.9 µM (active) | 43.7 µM (active)
13 | Nc1cccc(S(=O)(=O)O)c1 | inactive | inactive | inactive | inactive | inactive | inactive | inactive |  |  | 
